Measured values published in PubChem BioAssay (NCATS).
Results filed as inconclusive are left out. Activity calls are given as the source filed them. The call rests on the fitted dose curve; in most records, active means well fitted curve in the direction sought with a large enough effect; inconclusive means small, poorly fitted or top-dose-only effect, or another doubt; inactive means no such curve, though single readings can be large; an effect the other way counts as inactive or inconclusive.

Key:
[1] = KB-8-5-11 Cancer Cell Toxicity qHTS against the NCATS CANVASS Library (AID 1347364); further: nearly all actives have a fitted effect of over 75% in size
In short: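 Natural products were titrated in 11 points onto KB-8-5-11 cells, 500 per well, and cytotoxicity was scored from CellTiter-Glo luminescence after 72 hr culture.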

[2] = KB-3-1 Cancer Cell Toxicity qHTS against the NCATS CANVASS Library (AID 1347366); further: nearly all actives have a fitted effect of over 75% in size
In short: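 Cytotoxicity toward KB-3-1 cells (500/well, DMEM + 10% FBS) was scored by CellTiter-Glo luminescence following 72 hr exposure at 37C, with bortezomib titrated as control.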

[3] = qHTS for ATAD5 Agonist screened against the NCATS CANVASS Library (AID 1347367);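 further: luciferase reporter driven by ATAD5 which rises upon DNA damage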
In short: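 Genotoxicity was scored as increased ATAD5-luciferase luminescence in HEK293T after 16hr of exposure, with cell viability measured by fluorescence beforehand in the same well.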

[4] = MCF7 Cancer Cell Toxicity qHTS against the NCATS CANVASS Library (AID 1347369)
In short: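 This 72 hr qHTS scored MCF7 viability by CellTiterGlo luminescence, with 500 cells/well; bortezomib titration ran as control.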

[5] = qHTS for ATAD5 Antagonist screened against the NCATS CANVASS Library (AID 1347370);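 further: HEK293T cells carrying an ATAD5 luciferase reporter co-treated with 10 µM 5-fluorouridine; nearly all actives have a fitted effect of over 65% in size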
In short: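 HEK293T cells with a stably integrated ATAD5-controlled luciferase reporter were exposed to compounds (11-pt) alongside 10 uM 5-fluorouridine as ATAD5 stabilizer for 16hr at 37C. Viability was read by CellTiter-Fluor fluorescence, then ATAD5 by luminescence.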

[6] = J3T Cancer Cell Toxicity qHTS against the NCATS CANVASS Library (AID 1347371);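 further: J3T is a canine glioma cancer cell line seeded at 500 cells per well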
In short: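 Viability of the J3T glioma line from dog is scored by ATP luminescence after a 72 hr incubation with natural products.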

[7] = target: Nuclear receptor subfamily 1 group I member 3 (Homo sapiens) (UniProt Q14994); test: qHTS for Constitutive Androstane Receptor (CAR) Antagonist screened against the NCATS CANVASS Library (AID 1347372);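 further: cells stimulated with 50 nM CITCO agonist so inhibition reflects antagonism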
Chain of Nuclear receptor subfamily 1 group I member 3 (Homo sapiens) (Q14994 whole entry, looked up): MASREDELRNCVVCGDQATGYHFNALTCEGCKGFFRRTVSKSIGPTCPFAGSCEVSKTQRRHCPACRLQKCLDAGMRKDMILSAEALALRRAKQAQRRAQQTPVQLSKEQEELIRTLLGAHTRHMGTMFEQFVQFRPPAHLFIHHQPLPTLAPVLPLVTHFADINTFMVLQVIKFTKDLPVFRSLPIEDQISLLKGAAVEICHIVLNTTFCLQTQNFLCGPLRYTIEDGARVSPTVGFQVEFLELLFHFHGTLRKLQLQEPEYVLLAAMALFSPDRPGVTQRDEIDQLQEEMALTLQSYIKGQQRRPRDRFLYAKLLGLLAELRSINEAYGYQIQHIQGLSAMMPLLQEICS
In short: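 HepG2 cells stably carrying hCAR and CYP2B6-2.2kb luciferase reporter, 2500 cells/well, compound with 50 nM CITCO agonist for 24hr at 37C. ONE-Glo luminescence measured CAR activity; CellTiter-Fluor read viability.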

[8] = target: Nuclear receptor subfamily 1 group I member 3 (Homo sapiens) (UniProt Q14994); test: qHTS for Constitutive Androstane Receptor (CAR) Agonist screened against the NCATS CANVASS Library (AID 1347373);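 further: every well also contained 1.5 µM PK11195 alongside the test compound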
In short: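 CAR agonism is scored as CYP2B6-promoter luciferase induction in a double-stable transfected HepG2 line, where 1.5uM PK11195 is included in each well. Compounds were tested over a 24hr exposure.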

[9] = 10-beta competent E. coli microbial cell viability qHTS against the NCATS CANVASS Library (AID 1347376)
In short: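 Cytotoxicity toward competent E. coli is scored from cellular ATP content via BacTiter-Glo luminescence following overnight compound exposure at 37C, 5% CO2.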

[10] = DH5-alpha competent E. coli microbial cell viability qHTS against the NCATS CANVASS Library (AID 1347377); conditions: BacTiter-Glo ATP luminescence, overnight; at 46.1 µM (top of the series)
In short: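 Cell viability of competent DH5-alpha E. coli is scored from ATP content by luminescence. Cells sit overnight at 37C with compound across an 11-point concentration series.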

[11] = qHTS for H2AX Agonists against the NCATS CANVASS Library (AID 1347378);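 further: phospho-H2AX S139 level in CHO-K1 lysates by TR-FRET emission ratio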
In short: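 Signal is the 665/620 nm emission ratio from europium cryptate and d2 antibody pair, rising with S139-phosphorylated H2AX. CHO-K1 cells saw test agents for 3 hr at 37C; detection ran 24 hr at room temperature.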

[12] = qHTS for Inflammasome Signaling Inhibitors: IL-1-beta AlphaLISA screen against the NCATS CANVASS Library (AID 1347379); conditions: THP-1 LPS/ATP, IL-1B AlphaLISA secretion, 16 h; at 57.5 µM (top of the series);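 further: human THP-1 cells primed with LPS then triggered with ATP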
In short: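 Human THP-1 cells were pretreated 1 hr at 37 °C with compounds (up to 57.5 uM final), then stimulated with LPS (250 ng/mL final) and ATP (1.25 mM final). Secreted IL-1B was read by AlphaLISA after 16 hr.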

[13] = qHTS for Antimalaria activity screened against the NCATS CANVASS Library (AID 1347380);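 further: Plasmodium falciparum strain Dd2 asexual parasites grown in red blood cells; nearly all actives have a fitted effect of over 40% in size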
In short: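 Growth inhibition of asexual erythrocytic P. falciparum Dd2 was quantified by SYBR Green DNA staining. Cultures grew 72 h with compound (11-point series) in hypoxic gas at 37C; lysis and staining lasted 18 h.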

[14] = Inflammasome Signaling qHTS Counterscreen: IL-1-beta AlphaLISA counterscreen against the NCATS CANVASS Library (AID 1347381);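 further: cell-free check with purified IL-1β in medium and no THP-1 cells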
In short: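 To flag interference with the AlphaLISA read-out, a known amount of purified IL-1-beta (4 pg) replaced cell supernatant. Detection used anti-IL-1-beta acceptor beads, biotinylated antibody and streptavidin donor beads at room temperature.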

[15] = Cytotoxicity qHTS for assessment of Hepg2 cells membrane integrity screened against the NCATS CANVASS Library (AID 1347387)
In short: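 Fluorescence proportional to lysed-cell number, from LDH leaking out of HepG2 cells exposed 5 hr at 37C to 0.59 nM - 46 uM compound (11-point qHTS), is measured after 10 min with CytoTox-ONE.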

[16] = qHTS for Activators of p53 Stress Response Pathway screened against the NCATS CANVASS Library (AID 1347388)
In short: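 p53RE-bla HCT-116 cells (4000/well) were pre-incubated for 5 h, then treated with compound (11 points) for 16 h at 37C. After 2 h with CCF4, the 460/530 nm ratio gave reporter activation; CellTiter-Glo measured viability.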

[17] = qHTS assay for small molecule disruptors of mitochondrial membrane potential screened against the NCATS CANVASS Library (AID 1347389); further: nearly all actives have a fitted effect of over 60% in size
In short: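 Compounds tested in 11-point qHTS series on HepG2 cells for 1 hr; membrane-potential dye added for 30 min at 37C. Lower red-to-green ratio indicates loss of potential.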

[18] = Secretion counterscreen for inhibitors of the SERCaMP assay screened against the NCATS CANVASS Library (AID 1347390);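 further: light from luciferase secreted into medium read as a measure of general secretion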
In short: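 Natural products are titrated in an 11-point series up to 77 uM onto SH-SY5Y-GLuc STOP cells for 20 h. Secreted reporter activity is measured as coelenterazine-driven luminescence, with Brefeldin A on each plate.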

[19] = qHTS for activators of Nrf2/ARE signaling pathway screened against the NCATS CANVASS Library (AID 1347391); further: nearly all actives have a fitted effect of over 60% in size
In short: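 Cells carrying an ARE-driven beta-lactamase reporter (HepG2 background) are dosed for 16 h, then stained with CCF4. Cell viability in the same wells is measured by CellTiter-Glo luminescence.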

[20] = qHTS for activators of dead-cell proteases activity screened against the NCATS CANVASS Library (AID 1347392);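 further: luminescence from protease leaking out of membrane-damaged cells cleaving impermeant substrate; rising signal means more cytotoxicity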
In short: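 HepG2 cells, 2000/well, attached 18 h at 37C, then exposed to compounds (11-point qHTS) for 5 h. Dead-cell protease release read as luminescence from cell-impermeant AAF-aminoluciferin substrate after 15 min at room temperature.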

Measured: outcome

COc1ccc2[nH]cc(CCNC(C)=O)c2c1
inactive: [1] | [2] | [3] | [4] | [5] | [6] | [7] | [8] | [9] | [10] | [11] | [12] | [13] | [14] | [15] | [16] | [17] | [18] | [19] | [20]
